IL1B secr inh – qHTS for Inhibitors of Inflammasome Signaling: IL-1-beta AlphaLISA Primary Screen. 360,000 tested, 4.7% active. THP-1 LPS/ATP IL-1B secretion, AlphaLISA, 16 h; hits give low values. activity change, % at 57.5 µM. AID 743279, 2014; in the data active means activity change below about -50%; inconclusive means mostly about -30% to -49%
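Secreted IL-1B measured by AlphaLISA bead assay after 16 h compound exposure of THP-1 cells; compounds (final up to 57.5 uM) added 1 h before LPS (250 ng/mL) and ATP (1.25 mM) stimulation; lower signal means less secretion.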
ELG1 repair inh – qHTS screen for small molecules that inhibit ELG1-dependent DNA repair in human embryonic kidney (HEK293T) cells expressing luciferase-tagged ELG1. HEK293T ELG1-luciferase reporter, luminescence, 16 h; DNA damage induced by 5-fluorouridine. Potency, µM (doses to about 46.1 µM), for inactives: top-dose activity change, negative = inhibition, usual class: inhibitors. 330,000 tested, 2.3% active; further: potency means the concentration at half of the fitted maximal effect; nearly all actives have a fitted effect of over 55% in size
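DMSO vehicle served as the neutral condition. Each well held 2,000 cells given 5-fluorouridine plus compound; after 16 hr at 37 °C/5% CO2, ONE-Glo was added and luciferase measured 30 min later.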
Gal4-VP16 FLuc – VP16 counterscreen qHTS for inhibitors of ROR gamma transcriptional activity; Potency, µM (top dose mostly 53.6 µM), inactives show at the top dose activity, negative = inhibition, hits mostly inhibitors; Drosophila S2 Gal4-VP16 UAS-luciferase, luminescence, 20 h; 310,000 tested, 3.5% active;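 further: Gal4-VP16 expression switched on by copper sulfate through the metallothionein promoter; potency means the concentration at half of the fitted maximal effect; nearly all actives have a fitted effect of over 50% in size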
RORgamma inh – qHTS for inhibitors of ROR gamma transcriptional activity; Nuclear receptor ROR-gamma (Mus musculus), P51450; Drosophila S2 Gal4-RORgamma UAS-luciferase reporter, 20 h; Potency, µM (titrated, usually from 53.6 µM), for inactives: at the highest dose activity change, negative = inhibition, hits mostly inhibitors; 310,000 tested, 5.4% active; AID 2551, 2010; further: potency means the concentration at half of the fitted maximal effect; nearly all actives have a fitted effect of over 60% in size
Target sequence (P51450 whole entry, looked up, the tested form may be a part): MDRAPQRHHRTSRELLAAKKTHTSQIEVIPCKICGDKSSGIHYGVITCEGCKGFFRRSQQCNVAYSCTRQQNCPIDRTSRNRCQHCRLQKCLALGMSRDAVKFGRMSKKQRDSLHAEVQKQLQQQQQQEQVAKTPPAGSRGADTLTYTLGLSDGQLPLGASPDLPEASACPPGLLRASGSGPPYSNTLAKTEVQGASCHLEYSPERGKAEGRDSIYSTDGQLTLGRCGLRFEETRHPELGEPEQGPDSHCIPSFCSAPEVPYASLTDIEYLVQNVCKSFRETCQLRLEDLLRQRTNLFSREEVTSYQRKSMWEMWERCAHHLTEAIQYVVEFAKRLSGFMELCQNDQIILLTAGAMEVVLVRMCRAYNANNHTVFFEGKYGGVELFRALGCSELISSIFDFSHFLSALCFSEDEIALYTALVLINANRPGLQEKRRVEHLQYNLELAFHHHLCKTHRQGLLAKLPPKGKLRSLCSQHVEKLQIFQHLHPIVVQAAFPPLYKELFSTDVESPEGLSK
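Luciferase reporter read in Schneider cells carrying Gal4-RORγ (mouse) and UAS-Photinus luciferase; cells given compound 1 h before 700 uM copper sulfate induction, then incubated 20 h at ambient temperature.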
DT40 TDP1 CPT – qHTS for Inhibitors of human tyrosyl-DNA phosphodiesterase 1 (TDP1): qHTS in cells in presence of CPT | 420,000 tested, 12% active | chicken DT40 Tdp1-/-;hTDP1 cells + 20 nM CPT, ATP luminescence, 48 h | AID 686979, 2013 | Potency, µM (highest dose often 46.2 µM), inactives show at the top dose activity change, negative = growth inhibition, most hits filed as inhibitors; further: potency means the concentration at half of the fitted maximal effect; nearly all actives have a fitted effect of over 55% in size
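Chicken DT40 Tdp1-/- cells complemented with human TDP1, 400 cells/well, exposed to compounds plus 20 nM camptothecin for at least 48 h at 37 C; viability read as ATP content by CellTiter-Glo luminescence.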
DT40 TDP1 no CPT – qHTS for Inhibitors of human tyrosyl-DNA phosphodiesterase 1 (TDP1): qHTS in cells in absence of CPT; Potency, µM (series often up to 46.2 µM), for the others: top-dose activity change, negative = growth inhibition, usual class: inhibitors; 420,000 tested, 15% active; DT40 Tdp1-/- hTDP1 cells, no CPT, ATP luminescence, 48 h; further: potency means the concentration at half of the fitted maximal effect; nearly all actives have a fitted effect of over 55% in size
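Seeded 400 DT40-hTDP1 cells/well (vehicle DMSO, no 20 nM CPT); pinned compounds; ≥48 hr at 37 °C; CellTiter-Glo luminescence as viability measure.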
Numbers without * were called inactive; ? = inconclusive; / = not tested or not shown; [ ] = another dose, or the depositor's remark. An excerpt weighted towards active compounds, which were near 21% of everything screened. Unless noted, the call rests on the fitted dose curve; in most records, active means well fitted curve in the direction sought with a large enough effect; inconclusive means small, poorly fitted or top-dose-only effect, or another doubt; inactive means no such curve, though single readings can be large; an effect the other way counts as inactive or inconclusive. On the % scale 0 is the no-effect control and ±100 the full control effect.

SMILES	IL1B secr inh	ELG1 repair inh	Gal4-VP16 FLuc	RORgamma inh	DT40 TDP1 CPT	DT40 TDP1 no CPT
COc1cccc(C(C)NC(=O)Nc2cccc(C(F)(F)F)c2)c1 (stereo not drawn)	5.9	-4.3%	35.5µM*	?	20.6µM*	10.3µM*
CN(C)c1ccc(-c2ccnc3c2CC(C)(C(=O)NCC2CC2)O3)cc1 (stereo not drawn)	19.9	/	/	/	5.17µM*	5.17µM*
Cc1cc(Cl)ccc1OCC(=O)NC(=S)Nc1ccc(Cl)cn1	8.2	?	-6.2%	5.62µM*	12.1%	30.0%
CCOC(=O)c1c(C)[nH]c(C(=O)N(C)CC(=O)Nc2ccc(OC)cc2)c1C	0.9	-9.9%	/	/	?	21.6%
CC(C)(C)C(=O)Nc1ccc2nc(SCC(=O)N3CCCC3)sc2c1	/	/	/	/	-84.7%	20.6µM*
CC(=O)Nc1ccc(OCc2cccc3ccccc23)cc1	?	-18.8%	2.2%	-22.5%	-13.6%	-2.6%
CCN1C(=O)C(CC(=O)Nc2cccc(C(C)=O)c2)S/C1=N\c1ccccn1 (stereo not drawn)	-3.3	?	?	?	?	?
COc1ccc(S(=O)(=O)N(C)C[C@@H]2Oc3cc(Br)ccc3S(=O)(=O)N([C@H](C)CO)C[C@@H]2C)cc1	-20.0	/	/	/	?	16.4µM*
S=C(Nc1ccccc1Cl)N1CCOCC1	-1.2	1.5%	?	-5.2%	12.4%	1.4%
COc1ccc(-c2csc(NC(C)c3nc4cc(Cl)c(Cl)cc4n3CCOCCO)n2)cc1 (stereo not drawn)	?	/	/	/	?	18.4µM*
COc1ccccc1-c1cc2nc(C)c(CCC(=O)NCc3cccc(Cl)c3)c(C)n2n1	/	/	/	/	?	18.4µM*
CC(=O)Nc1ccc(S(=O)(=O)NN=CCCc2ccccc2)cc1	19.8	/	/	/	7.5%	6.8%
CC1=C(C(=O)Nc2ccccc2C)C(c2ccccn2)n2nc(SCc3ccccc3F)nc2N1 (stereo not drawn)	/	/	/	/	6.51µM*	10.3µM*
C#CCCCO/N=C1/C[C@@H](O)[C@@H](O)[C@@H]2[C@H]3C(=O)N(c4ccc(F)cc4F)C(=O)[C@@H]3CC[C@H]12	/	/	-4.2%[10 µM]	-0.8%[10 µM]	/	/
Cc1ccc(S(=O)(=O)N2CCOCC2)cc1NC(=O)CNC(C)c1ccccc1 (stereo not drawn)	0.6	?	/	/	7.7%	-4.4%
COC(=O)C1CN(C(=O)COc2ccc(Cl)cc2C)c2ccccc2O1 (stereo not drawn)	-2.9	7.1%	6.1%	15.1%	2.3%	16.2%
Cn1c(=O)c2c(ncn2CC(=O)OCC(=O)c2ccc(OC(F)F)cc2OC(F)F)n(C)c1=O	-8.0	/	/	/	-26.0%	-20.2%
Cc1cc(C)c(S(=O)(=O)N2CCC(N3CCN(Cc4ccc(F)cc4)C(=O)C3=O)CC2)c(C)c1	/	/	/	/	?	-23.4%
COc1cc2c(cc1OC)CN(C(=O)c1cc(C3CC3)nn1-c1ccccc1)CC2	-55.3*	?	/	/	18.4µM*	?
Cc1ccccc1-c1noc(CCC(=O)Nc2cccc(C)c2C)n1	/	/	/	/	-10.3%	16.4µM*
Cc1nn(C)c2c1c(-c1ccccc1)cc(=O)n2Cc1ccccc1F	/	/	/	/	?	-25.4%
CC(C)(C)c1ccc(C(O)c2ncc(-c3cccc(F)c3)[nH]2)cc1 (stereo not drawn)	-28.3	/	/	/	14.6µM*	?
COc1ccc(-c2cc3nc(C)c(CCC(=O)NCc4ccco4)c(C)n3n2)c(OC)c1	-22.8	?	-11.4%	37.5%	?	?
CC(CNC(=O)CC[C@H]1O[C@@H](n2cnc3c(NC(=O)c4ccccc4)ncnc32)[C@H](O)[C@@H]1O)c1ccccc1 (stereo partly drawn)	2.9	/	/	/	-11.9%	-6.8%
O=[N+]([O-])c1cc(Br)c(Nc2ccccc2)c([N+](=O)[O-])c1	-98.1*	-13.2%	12.6µM*	?	0.82µM*	0.92µM*
SMILES	IL1B secr inh	ELG1 repair inh	Gal4-VP16 FLuc	RORgamma inh	DT40 TDP1 CPT	DT40 TDP1 no CPT
COc1ccccc1NC(=O)CN1CCN(CC(=O)Nc2ccc(C)c(F)c2)CC1	-8.1	0.0%	-5.9%	9.7%	16.4µM*	16.4µM*
C=CCn1c(SCC(=O)NCc2ccco2)nc2sc3c(c2c1=O)CCCC3	-9.1	7.1%	5.4%	-6.4%	1.6%	-21.1%
O=C(Nc1ccc(NC(=O)c2cc3ccccc3o2)cc1)c1ccccc1	/	/	/	/	-26.8%	-24.9%
CCCCc1ccc(-c2csc(/C(C#N)=C\c3ccc(C)o3)n2)cc1	-50.1*	-1.9%	0.8%	2.1%	-26.5%	-4.2%
O=[N+]([O-])c1ccc(CNc2cccc(Cl)c2)s1	-95.2*	?	1.0%	-2.5%	?	?
COc1ccc(-c2nc(S(=O)(=O)c3ccccc3)c(N3CCC(C)CC3)o2)cc1	/	/	/	/	20.6µM*	11.6µM*
COC(=O)c1cn(CCOc2ccccc2F)c2ccccc12	-18.6	?	5.8%	32.1%	-27.3%	-7.8%
COc1ccc(-n2c(=S)[nH]c3cc(C(=O)Nc4ccccc4OC)ccc3c2=O)cc1	/	11.7%	?	1.58µM*	/	/
CCOC(=O)c1ccc(N2C(=O)c3n[nH]c(-c4ccco4)c3C2c2cccc(O)c2)cc1 (stereo not drawn)	/	/	/	/	20.6µM*	20.6µM*
CCc1nnc(NC(=O)CSc2ncnc3scc(-c4ccc(C)cc4)c23)s1	7.5	1.7%	-1.0%	0.1%	?	?
